Assay results published in the supplement of paper PMC9492666.
Structures can show the parent of a compound that is named as a salt.

What was measured:
HCC1937 = assay: relative cell viability, compound + RSL3, vs DMSO (fraction of DMSO control); higher = less growth inhibition; settings: 72 h
MDA-MB-231 = assay: as above; settings: 72 h
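Also: breast cancer cell viability read out with the CCK-8 kit after co-treatment of each compound with the ferroptosis inducer RSL3.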

Compound	relative cell viability (HCC1937)	relative cell viability (MDA-MB-231)
O=C(NCCS(=O)(=O)c1ccc(C(F)(F)F)cn1)c1ccc(Cl)cc1 + COC(=O)c1ccc([C@H]2c3[nH]c4ccccc4c3C[C@H](C(=O)OC)N2C(=O)CCl)cc1 [RSL3]	0.362	0.525
CC(C)OC(=O)C(C)(C)Oc1ccc(C(=O)c2ccc(Cl)cc2)cc1 [Fenofibrate] + COC(=O)c1ccc([C@H]2c3[nH]c4ccccc4c3C[C@H](C(=O)OC)N2C(=O)CCl)cc1 [RSL3]	0.681	0.606
C/C=C(\CC[C@@H](C)[C@H]1CC[C@H]2[C@@H]3CC=C4C[C@@H](O)CC[C@]4(C)[C@H]3CC[C@]12C)C(C)C [Fucosterol] + COC(=O)c1ccc([C@H]2c3[nH]c4ccccc4c3C[C@H](C(=O)OC)N2C(=O)CCl)cc1 [RSL3]	0.476	0.694
Oc1ccc(/C=C/c2cc(O)cc(O)c2)cc1 [Resveratrol] + COC(=O)c1ccc([C@H]2c3[nH]c4ccccc4c3C[C@H](C(=O)OC)N2C(=O)CCl)cc1 [RSL3]	0.63	0.508
O=C(O)C(O)Cc1ccc(O)c(O)c1 (stereo unspecified) [Sodium Danshensu] + COC(=O)c1ccc([C@H]2c3[nH]c4ccccc4c3C[C@H](C(=O)OC)N2C(=O)CCl)cc1 [RSL3]	0.631	0.545
COc1ccc(-c2cc(=O)c3c(O)c(OC)c(OC)c(OC)c3o2)cc1OC + COC(=O)c1ccc([C@H]2c3[nH]c4ccccc4c3C[C@H](C(=O)OC)N2C(=O)CCl)cc1 [RSL3]	0.343	0.501
CCCCCCCCCCCC1=C(O)C(=O)C=C(O)C1=O [Embelin] + COC(=O)c1ccc([C@H]2c3[nH]c4ccccc4c3C[C@H](C(=O)OC)N2C(=O)CCl)cc1 [RSL3]	0.458	0.471
CC(=O)N1CCN(c2ccc(OCC3COC(Cn4ccnc4)(c4ccc(Cl)cc4Cl)O3)cc2)CC1 (stereo unspecified) [Ketoconazole] + COC(=O)c1ccc([C@H]2c3[nH]c4ccccc4c3C[C@H](C(=O)OC)N2C(=O)CCl)cc1 [RSL3]	0.63	0.488
O=C(O)c1cccc(N=Nc2c(O)[nH]c3ccc(S(=O)(=O)NCc4ccc(F)cc4)cc23)c1 + COC(=O)c1ccc([C@H]2c3[nH]c4ccccc4c3C[C@H](C(=O)OC)N2C(=O)CCl)cc1 [RSL3]	0.516	0.611
O=C(Nc1ccncc1)c1cc([N+](=O)[O-])ccc1Cl + COC(=O)c1ccc([C@H]2c3[nH]c4ccccc4c3C[C@H](C(=O)OC)N2C(=O)CCl)cc1 [RSL3]	0.297	0.438
Cc1cc([N+](=O)[O-])ccc1NS(=O)(=O)c1cc(Cl)ccc1Cl + COC(=O)c1ccc([C@H]2c3[nH]c4ccccc4c3C[C@H](C(=O)OC)N2C(=O)CCl)cc1 [RSL3]	0.264	0.515
C[C@H]1N=C(N(C)C)N=C(N)N1 [Imeglimin hydrochloride] + COC(=O)c1ccc([C@H]2c3[nH]c4ccccc4c3C[C@H](C(=O)OC)N2C(=O)CCl)cc1 [RSL3]	0.504	0.647
O=c1ccc2cc(O)c(O)cc2o1 [Esculetin] + COC(=O)c1ccc([C@H]2c3[nH]c4ccccc4c3C[C@H](C(=O)OC)N2C(=O)CCl)cc1 [RSL3]	0.301	0.497
COC(=O)/C=C/c1cccc(N(Cc2ccc(-c3ccc(N(C)C)cc3)cc2)C(=O)C2CCCCC2)c1 [Fexaramine] + COC(=O)c1ccc([C@H]2c3[nH]c4ccccc4c3C[C@H](C(=O)OC)N2C(=O)CCl)cc1 [RSL3]	0.316	0.601
COc1ccc(-c2c[nH]c3nccc(-c4ccsc4)c23)c(OC)c1 + COC(=O)c1ccc([C@H]2c3[nH]c4ccccc4c3C[C@H](C(=O)OC)N2C(=O)CCl)cc1 [RSL3]	0.403	0.665
COc1cc(N(C)C)cc(CN(C)CCc2ccc([N+](=O)[O-])cc2)c1O [CDC25 Phosphatase Inhibitor I] + COC(=O)c1ccc([C@H]2c3[nH]c4ccccc4c3C[C@H](C(=O)OC)N2C(=O)CCl)cc1 [RSL3]	0.454	0.886
C=CC[S+]([O-])C[C@H](N)C(=O)O (stereo partly specified) [Alliin] + COC(=O)c1ccc([C@H]2c3[nH]c4ccccc4c3C[C@H](C(=O)OC)N2C(=O)CCl)cc1 [RSL3]	0.554	0.704
CCCCC[C@H](O)CC(=O)CCc1ccc(O)c(OC)c1 [6-Gingerol] + COC(=O)c1ccc([C@H]2c3[nH]c4ccccc4c3C[C@H](C(=O)OC)N2C(=O)CCl)cc1 [RSL3]	0.298	0.483
